# Assay outcomes from PubChem.
# Only some compounds are listed: those with a hit (about 11% of all), similar ones and a draw of the others.
# Sm TGR inh: S. mansoni TGR enzyme inhibition | Q962Y6 | purified TGR, DTNB reduction, TNB absorbance 405 nm | Potency, µM (doses to about 114 µM), for the others: at the highest dose activity change, negative = inhibition, hits mostly inhibitors | actives 3% (n = 360,000) | AID 485364; also: % is scaled to controls: 0 for no effect and ±100 for the full control effect; nearly all actives have a fitted effect of over 60% in size
#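 First, TGR (20 nM dispensed) and NADPH were mixed with compound. Second, a 15 min room-temperature incubation followed. Third, further NADPH and then DTNB were added to start the reaction. Finally, TNB absorbance was monitored kinetically.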
# NS1 function inh: influenza NS1 inhibition; actives 0.4% (n = 270,000); Potency, µM (doses to about 46.1 µM), for the others: top-dose activity, positive = more growth; calls by dose curve; also: actives are rising curves; nearly all actives have a fitted effect of over 50% in size
#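 S. cerevisiae expressing influenza A NS1, grown in glucose, washed, then diluted 1:100 into pH 6.0 -URA galactose medium with 23 nl compound. Growth recovery read as OD600; NS1-free strain serves as control.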
# AMA1-RON2 inh: disrupts binding of P. falciparum AMA1 to RON2. AlphaScreen AMA1-biotinylated RON2 peptide binding. Potency, µM (series often up to 58.2 µM), for inactives: top-dose activity change, negative = inhibition, actives largely listed as inhibitors. actives 0.2% (n = 360,000);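 also: 0% = vehicle wells and -100% = peptide control; nearly all actives have a fitted effect of over 45% in size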
#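 AMA1 (3D7) with his tag at 25 nM final met compounds first, then biotinylated RON2 peptide at 25 nM; detection used donor plus acceptor beads, 10 µg/mL apiece, read by AlphaScreen after 30 min at room temperature.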
# Pf growth 48h: P. falciparum growth inhibition at 48 hours (one generation); P. falciparum luciferase growth in erythrocytes, 48 h; Potency, µM (highest dose often 28.7 µM), for inactives: at the highest dose activity change, negative = inhibition, usual class: inhibitors; actives 5.9% (n = 310,000); AID 504832; also: % is scaled to controls: 0 for no effect and ±100 for the full control effect
#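 A one-generation exposure of luciferase-tagged malaria parasites in RPMI 1640/Albumax erythrocyte culture, 37 C and 5% CO2. Inhibition is inferred from decreased luminescence after adding detection reagent.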
# Pf growth 96h: P. falciparum growth inhibition at 96 hour, primary screen for plastid delayed-death inhibitors; Potency, µM (top dose mostly 28.7 µM), without a hit: at the highest dose activity change, negative = inhibition, most hits filed as inhibitors; P. falciparum luciferase reporter growth, 96 h; actives 6.9% (n = 320,000); AID 504834; also: % is scaled to controls: 0 for no effect and ±100 for the full control effect
#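 Parasite growth measured via integrated firefly luciferase reporter in P. falciparum. Infected erythrocytes at 2% hematocrit, 0.05% parasitemia final were treated 96 hours at 37 C under 5% CO2, and luminescence was read.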
# Starred values were filed as active, the others as inactive; ? = inconclusive; nt = not tested or not shown; [ ] = another dose, or the depositor's remark. Unless noted, calls follow the shape of the dose curve; as a rule, active = well fitted curve in the direction sought with a large enough effect; inconclusive = small, poorly fitted or top-dose-only effect, or another doubt; inactive = no such curve, though single readings can be large; an effect the other way counts as inactive or inconclusive. Potency is read from the fitted curve at half-maximal effect.
SMILES,Sm TGR inh,NS1 function inh,AMA1-RON2 inh,Pf growth 48h,Pf growth 96h
COc1ccccc1OCC(=O)N1CCCCCC1,nt,nt,8.1%,nt,nt
O=C(COc1coc(CN2CCc3ccccc32)cc1=O)Nc1cccc(F)c1,7.5%,nt,-6.5%,?,-2.1%
c1ccc(CSC2=NNC(c3ccccn3)S2)cc1 (stereo unspecified),-7.0%,13.4%,-17.8%,2.08µM*,?
CCOC(=O)CNC(=O)c1cc(OC)cc(OC)c1,?,nt,-2.5%,28.9%,0.928µM*
Cc1ccccc1-n1nc2c(c1NC(=O)C1CCCC1)CS(=O)(=O)C2,-2.0%,6.8%,7.0%,1.3%,12.5%
CC1CCCCN1C(=O)c1c(Cl)cnn1C (stereo unspecified),-1.3%,12.2%,-7.8%,2.5%,-29.2%
CCOC(=O)c1c(NC(=O)CSc2nnc(C)s2)sc2c1CCN(C)C2,31.6µM*,?,-3.3%,6.57µM*,?
Cc1ccc(S(=O)(=O)N2CCCCC2)cc1C(=O)OC1CCCCC1=O (stereo unspecified),7.3%,nt,-18.2%,11.3%,3.5%
Cc1ccc(-c2nnn(CC(=O)N(Cc3ccc(F)cc3)C(C(=O)NC3CCCC3)c3ccncc3)n2)o1 (stereo unspecified),?,-18.4%,11.3%,?,-29.2%
CCOC(=O)c1c(NC(=O)Nc2ccc(F)cc2)sc2c1CCN(C)C2,-7.2%,1.7%,0.0%,8.28µM*,?
OCC(O)/C=N/Nc1nc2ccccc2s1 (stereo unspecified),-2.2%,nt,24.3%,68.5%,?
CCN1CCN(CCCNC(=O)CN2C(=O)c3cccnc3Oc3ccc(Cl)cc32)CC1,-5.6%,-1.8%,9.9%,2.5%,?
CCCN1CCC(=O)N(CCO)CC1,8.6%,35.3%,7.9%,-11.5%,0.7%
Cc1c(Cl)cccc1NC(=S)N(Cc1cccs1)C1CCCC1,13.1%,-10.5%,4.0%,-3.3%,?
NC(=S)SCCC(=O)O,nt,1.8%,nt,nt,nt
O=C(c1cccc(OC2CCN(Cc3cccc(OCCO)c3)CC2)c1)N1CCCC1,-5.7%,-3.5%,-17.1%,-23.9%,8.28µM*
Cc1ccc(-c2nc(CS(=O)(=O)CC(=O)NC(C)CCc3ccccc3)c(C)o2)cc1 (stereo unspecified),-21.6%,nt,nt,nt,nt
COc1cc(C#N)ccc1OCC(=O)Nc1cccc(S(=O)(=O)N2CCCC2)c1,6.8%,nt,14.2%,9.28µM*,8.28µM*
Cc1ccnn1CCC(=O)N1CCCC(Nc2ccc(F)c(F)c2)C1 (stereo unspecified),?,?,24.8%,0.0%,11.7µM*
CC(C)c1ccc(CNc2ccc3c(c2)ncn3C)cc1,5.2%,-8.7%,-17.6%,17.0%,24.6%
COc1ccc(C2CCc3cc(OC)c(OC)cc3C2NC=O)cc1OC (stereo unspecified),nt,nt,-10.9%,nt,nt
Cc1ccc(-c2nc(CS(=O)CC(=O)NC(C)CCc3ccccc3)c(C)o2)cc1 (stereo unspecified),8.91µM*,-24.9%,-6.0%,2.3%,15.4%
O=C(CCCC(=O)OCC(=O)c1ccc(Cl)cc1Cl)Nc1cc(C(F)(F)F)ccc1Cl,89.1µM*,7.6%,6.9%,25.5%,0.0%
CC(C)(CO)Nc1nc(Nc2ccccc2)nc(Nc2ccccc2)n1,3.3%,-9.1%,-3.4%,13.1µM*,7.38µM*
COc1cccc(C2CC(c3ccc(C)cc3)=NN2C(=O)c2ccccc2F)c1OC (stereo unspecified),1.4%,7.5%,-12.8%,5.22µM*,4.15µM*
SMILES,Sm TGR inh,NS1 function inh,AMA1-RON2 inh,Pf growth 48h,Pf growth 96h
CN(C)C(=O)N1CCCC(C(=O)NCc2ccccc2)C1 (stereo unspecified),-5.4%,-6.5%,6.3%,20.1%,3.6%
O=C(O)C1Nc2ccc(Br)cc2C2C=CCC12 (stereo unspecified),0.891µM*,25.2%,10µM*,1.5%,40.2%
Cc1nn(C)cc1C(C(=O)NC1CCCCC1)N(C(=O)Cc1cccs1)c1ccc(F)cc1 (stereo unspecified),-11.3%,5.0%,-1.9%,-0.5%,22.2%
CC(=O)c1ccc(NC(=O)C2CCC(CNS(=O)(=O)c3cccc4nsnc34)CC2)cc1 (stereo unspecified),2.4%,nt,nt,nt,nt
COc1ccc(C2C3=C(CC(c4ccco4)CC3=O)Nc3ccccc3N2C(C)=O)cc1 (stereo unspecified),15.3%,-30.8%,1.1%,-1.7%,-24.9%
CCCC(C)c1nnc(NC(=O)CCS(=O)(=O)c2ccccc2)s1 (stereo unspecified),89.1µM*,-0.2%,-2.8%,10.9%,23.6%
CN(CC(=O)Nc1ccc(Cl)c(Cl)c1)C(=O)C1CCCC1,-4.9%,nt,7.3%,?,5.22µM*
CC(C)Sc1cc(N2CCCC2)nc(-c2ccccc2)n1,11.7%,-13.8%,8.1%,?,?
O=C(Cc1cccc(NC(=O)C2CCN(C(=O)C3CCCC3)CC2)c1)Nc1cccc(C(=O)N2CCCC2)c1,7.7%,nt,4.0%,14.7µM*,?
COc1cccc(C(=O)C2CCCN(Cc3cccc(OCCO)c3)C2)c1 (stereo unspecified),-1.0%,-4.0%,-10.6%,?,4.65µM*
COc1ccc(Oc2ncccc2[N+](=O)[O-])cc1,8.9%,2.3%,0.4%,?,11.7µM*
COc1ccc(CNC(=O)CN(C)S(=O)(=O)c2ccc3nc(C)sc3c2)cc1,12.2%,nt,nt,nt,nt
COc1ccccc1CNC(=O)C(=O)NCC1OCCCN1S(=O)(=O)c1cccs1 (stereo unspecified),-5.0%,1.9%,10.9%,?,-23.1%
CCSc1nc2c(c(=O)n1-c1ccc(F)cc1)SCC2,4.2%,-4.0%,0.4%,?,2.94µM*
c1ccc(CSc2nnc(Cc3ccccc3)o2)cc1,4.2%,-4.5%,45.8%,66.0%,449.9%
O=C(Nc1ccc(Cl)c(S(=O)(=O)N2CCOCC2)c1)c1ccc(Cl)nc1,1.5%,nt,5.3%,?,7.38µM*
COCCN1CCn2c(nc3cc([N+](=O)[O-])ccc32)C1,39.8µM*,-58.6%,-17.5%,76.2%,5.4%
CCOC(=O)C1CCCCN1Cc1cccc(OCc2ccccc2)c1 (stereo unspecified),-2.6%,-21.3%,-21.7%,-13.2%,13.1µM*
COc1ccccc1-n1c(C)c2c(OC)cccc(=O)c2c1C,-13.8%,?,-8.4%,4.15µM*,154.4%
CC1CSc2n(-c3cccc(C(F)(F)F)c3)cc(-c3ccccc3)[n+]21 (stereo unspecified),0.9%,-5.1%,-16.2%,1.85µM*,?
Cc1ccccc1C(=O)OCc1cc(=O)n2nc(C3CCCCC3)sc2n1,-19.1%,nt,nt,nt,nt
COc1cc(CN2CCCCCC2)c([N+](=O)[O-])cc1OC,-1.9%,6.5%,-4.8%,0.0%,73.5%
